This passage reports composite z-score and z-score results from PubChem BioAssay.

Test [1] in a line: small molecules captured by biotinylated probe aFSTL3 – biochemical, small-molecule microarray, fluorescence 635/667, stem cell growth factor project, primary screen (AID 1064).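 Also: measures binding of the biotinylated anti-FSTL3 antibody to printed compounds.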 The conditions noted are these: higher = more signal.
Test [2] in a line: binders from COS7 lysate, DM2A8 probe, primary screen, torsin A project, cell lysate, small-molecule microarray, fluorescence 635/667 (AID 1065). The note with it: higher = more signal, COS7 lysate expressing mutant human TOR1A.
Test [3] is described as follows: small molecules captured by biotinylated probe aFGF2 – biochemical, small-molecule microarray, fluorescence 635/667, stem cell growth factor project, primary screen (AID 1067).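 Also: measures binding of biotinylated aFGF2 protein to printed compounds on slides; z-score merges feature fluorescence and signal-to-noise across triplicate slides.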 The conditions noted are these: higher = more signal.
Test [4] in a line: small molecules captured by biotinylated probe aFGF10 – biochemical, small-molecule microarray, fluorescence 635/667, stem cell growth factor project, primary screen (AID 1071).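 Also: score merges 667 nm spot intensity and signal to noise from triplicate slides.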 The conditions noted are these: higher = more signal.
In test [5] the target is Neurogenic locus notch homolog protein 2 (Homo sapiens) (UniProt Q04721). Put plainly: small molecules binding Notch2 protein – biochemical, small-molecule microarray, 635 nm fluorescence, stem cell growth factors, primary screen (AID 1073). The note with it: higher = more signal.
Test [6] concerns the target Pro-neuregulin-1, membrane-bound isoform (Homo sapiens) (UniProt Q02297). Nature of the test: small molecules binding neuregulin-1 protein – biochemical, small-molecule microarray, fluorescence 635/667, psychiatric disease protein project, primary screen (AID 1075).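 Also: score combines 667 nm spot fluorescence with signal to noise.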 The conditions noted are these: NRG1 binding, 635 nm fluorescence, higher = more signal.
The test system of test [7] is Neuregulin-1 EGF-like domain. Put plainly: small molecules binding NRG1 EGF domain – biochemical, small-molecule microarray, 635 nm fluorescence, primary screen (AID 1081).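 Also: binding of the protein to compounds printed on small-molecule microarray slides.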 The note with it: higher = more signal.
Test [8] in a line: FRG1 expression reporter modulators in myotubes – cell-based, C2C12 myotubes, firefly/Renilla luciferase, luminescence, FRG1 inhibition for FSHD, primary screen (AID 1084). The note with it: FRG1 promoter luciferase, higher = more signal, called active from +8 up or from −8 down.
Test [9] in a line: small molecules captured by biotinylated probe aFST – biochemical, small-molecule microarray, fluorescence 635/667, stem cell growth factor project, primary screen (AID 1086).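 Also: score merges 667 nm fluorescence with signal-to-noise of each printed compound spot.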 The note with it: higher = more signal.
Test [10] is described as follows: binders of probe aHhip on microarray, primary screen, stem cell growth factor project, biochemical, small-molecule microarray, fluorescence 635/667 (AID 1087).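 Also: score merges spot fluorescence at 667nm with spot signal to noise ratio.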 The note with it: higher = more signal.
Test [11] concerns PRMT1 (protein arginine N-methyltransferase 1). Nature of the test: small molecules binding arginine methyltransferase PRMT1 – biochemical, small-molecule microarray, 635 nm fluorescence, primary screen (AID 1088).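 Also: binding of Prmt1 protein to compounds spotted on small-molecule microarray slides.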 The conditions noted are these: higher = more signal.
Test [12] is described as follows: growth effects on S. cerevisiae YJM789 – YJM789 clinical isolate, OD600, 24 h, basal, primary screen (AID 1089).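 Also: growth of clinical yeast isolate S. cerevisiae YJM 789 seeded 1000 cells per well; test concentration not given here.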 The note with it: higher = more signal, called active from +8 up or from −8 down.
A short description of test [13]: S. pombe growth modifiers, basal conditions – strain 972, OD600, 24 h, no modulator, primary screen (AID 1090).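 Also: basal condition with compound alone and no growth modifier present; test concentration not given here.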 The note with it: S. pombe 972 growth, higher = more signal, called active from +8 up or from −8 down.
A short description of test [14]: budding yeast growth modifiers under rapamycin – strain BY4716, OD600, 96 h, primary screen (AID 1091). Also: test concentration not given here. The note with it: S. cerevisiae BY4716 + rapamycin, higher = more signal, called active from +8 up or from −8 down.
Test [15] deals with Torsin-1A-interacting protein 2 (Homo sapiens) (UniProt Q8NFQ8). Put plainly: small molecules binding lysate-expressed LULL1 – cell lysate, human LULL1 lysate, 635/667 nm fluorescence, primary screen (AID 1092).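 Also: probe is lysate of COS7 cells overexpressing human LULL1; score merges per-feature 667 nm fluorescence with signal-to-noise.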 The conditions noted are these: small-molecule microarray, hLULL1 lysate binding, 635 nm fluorescence; higher = more signal.
The nature of test [16]: optical density change of DRC41 E. coli – strain DRC41, OD650, 24 h, E. coli filamentation project, primary screen (AID 1093).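 Also: MC1000 strain lacking acrAB efflux and sulA so SOS filamentation is blocked; test concentration not given here.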 The note with it: E. coli DRC41 growth, higher = more signal, called active from +8 up or from −8 down.
Test [17] is described as follows: probe aLefty2 binding to arrayed compounds – biochemical, biotinylated probe, 635/667 nm fluorescence, primary screen (AID 1094).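 Also: score merges spot fluorescence near 667 nm with spot signal-to-noise ratio.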 The conditions noted are these: small-molecule microarray, higher = more signal.
The subject of test [18] is Noggin (protein binding on small-molecule microarray). Nature of the test: small molecules binding Noggin protein – biochemical, 635/667 nm fluorescence, primary screen (AID 1095).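 Also: score merges 667 nm feature fluorescence with signal to noise over triplicate slides.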 The conditions noted are these: 635 nm fluorescence, higher = more signal.
The target of test [19] is Neurogenic locus notch homolog protein 3 (Homo sapiens) (UniProt Q9UM47). Nature of the test: small molecules binding NOTCH3 protein – biochemical, 635/667 nm fluorescence, primary screen (AID 1096). The note with it: small-molecule microarray, 635 nm fluorescence, higher = more signal.
The nature of test [20]: probe aEGFR binding to arrayed compounds – biochemical, biotinylated probe, 635/667 nm fluorescence, primary screen (AID 1097).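 Also: probe is a biotinylated anti-EGFR antibody binding compounds printed on slides; score combines fluorescence near 667 nm and signal to noise of each spot.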 The note with it: small-molecule microarray, higher = more signal.

Calls of active or inactive are those of the source.

Chain of Torsin-1A-interacting protein 2 (Homo sapiens) (Q8NFQ8 whole entry, looked up): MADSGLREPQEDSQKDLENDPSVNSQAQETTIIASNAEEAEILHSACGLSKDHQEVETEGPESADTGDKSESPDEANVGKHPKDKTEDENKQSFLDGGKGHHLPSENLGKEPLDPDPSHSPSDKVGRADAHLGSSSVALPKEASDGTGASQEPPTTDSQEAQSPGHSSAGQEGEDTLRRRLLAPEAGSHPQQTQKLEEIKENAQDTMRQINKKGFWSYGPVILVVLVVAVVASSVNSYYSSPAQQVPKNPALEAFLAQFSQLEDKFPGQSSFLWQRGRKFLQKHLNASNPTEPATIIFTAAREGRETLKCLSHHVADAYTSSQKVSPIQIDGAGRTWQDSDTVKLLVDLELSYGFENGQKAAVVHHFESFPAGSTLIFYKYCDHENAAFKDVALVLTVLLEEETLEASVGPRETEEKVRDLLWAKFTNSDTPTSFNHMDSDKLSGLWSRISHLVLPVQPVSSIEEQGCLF
Chain of Pro-neuregulin-1, membrane-bound isoform (Homo sapiens) (Q02297 whole entry, looked up, the tested form may be a part, canonical isoform): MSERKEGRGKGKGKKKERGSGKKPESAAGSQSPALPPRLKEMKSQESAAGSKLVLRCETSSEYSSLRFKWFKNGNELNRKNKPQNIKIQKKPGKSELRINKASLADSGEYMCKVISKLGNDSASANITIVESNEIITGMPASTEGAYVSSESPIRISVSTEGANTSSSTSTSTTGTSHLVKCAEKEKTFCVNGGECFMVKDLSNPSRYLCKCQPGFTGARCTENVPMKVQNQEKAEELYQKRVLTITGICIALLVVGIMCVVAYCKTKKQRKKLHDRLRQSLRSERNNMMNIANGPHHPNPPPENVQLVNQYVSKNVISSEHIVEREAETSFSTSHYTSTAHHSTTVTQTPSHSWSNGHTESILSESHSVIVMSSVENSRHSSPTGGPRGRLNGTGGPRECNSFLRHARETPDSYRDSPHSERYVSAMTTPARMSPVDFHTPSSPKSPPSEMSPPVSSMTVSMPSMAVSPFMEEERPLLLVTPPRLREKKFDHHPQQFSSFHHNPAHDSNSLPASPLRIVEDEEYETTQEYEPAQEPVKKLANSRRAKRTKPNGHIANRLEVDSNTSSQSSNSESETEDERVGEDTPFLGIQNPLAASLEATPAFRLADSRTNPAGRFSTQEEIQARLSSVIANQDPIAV
Chain of Neurogenic locus notch homolog protein 2 (Homo sapiens) (Q04721 whole entry, looked up, canonical isoform): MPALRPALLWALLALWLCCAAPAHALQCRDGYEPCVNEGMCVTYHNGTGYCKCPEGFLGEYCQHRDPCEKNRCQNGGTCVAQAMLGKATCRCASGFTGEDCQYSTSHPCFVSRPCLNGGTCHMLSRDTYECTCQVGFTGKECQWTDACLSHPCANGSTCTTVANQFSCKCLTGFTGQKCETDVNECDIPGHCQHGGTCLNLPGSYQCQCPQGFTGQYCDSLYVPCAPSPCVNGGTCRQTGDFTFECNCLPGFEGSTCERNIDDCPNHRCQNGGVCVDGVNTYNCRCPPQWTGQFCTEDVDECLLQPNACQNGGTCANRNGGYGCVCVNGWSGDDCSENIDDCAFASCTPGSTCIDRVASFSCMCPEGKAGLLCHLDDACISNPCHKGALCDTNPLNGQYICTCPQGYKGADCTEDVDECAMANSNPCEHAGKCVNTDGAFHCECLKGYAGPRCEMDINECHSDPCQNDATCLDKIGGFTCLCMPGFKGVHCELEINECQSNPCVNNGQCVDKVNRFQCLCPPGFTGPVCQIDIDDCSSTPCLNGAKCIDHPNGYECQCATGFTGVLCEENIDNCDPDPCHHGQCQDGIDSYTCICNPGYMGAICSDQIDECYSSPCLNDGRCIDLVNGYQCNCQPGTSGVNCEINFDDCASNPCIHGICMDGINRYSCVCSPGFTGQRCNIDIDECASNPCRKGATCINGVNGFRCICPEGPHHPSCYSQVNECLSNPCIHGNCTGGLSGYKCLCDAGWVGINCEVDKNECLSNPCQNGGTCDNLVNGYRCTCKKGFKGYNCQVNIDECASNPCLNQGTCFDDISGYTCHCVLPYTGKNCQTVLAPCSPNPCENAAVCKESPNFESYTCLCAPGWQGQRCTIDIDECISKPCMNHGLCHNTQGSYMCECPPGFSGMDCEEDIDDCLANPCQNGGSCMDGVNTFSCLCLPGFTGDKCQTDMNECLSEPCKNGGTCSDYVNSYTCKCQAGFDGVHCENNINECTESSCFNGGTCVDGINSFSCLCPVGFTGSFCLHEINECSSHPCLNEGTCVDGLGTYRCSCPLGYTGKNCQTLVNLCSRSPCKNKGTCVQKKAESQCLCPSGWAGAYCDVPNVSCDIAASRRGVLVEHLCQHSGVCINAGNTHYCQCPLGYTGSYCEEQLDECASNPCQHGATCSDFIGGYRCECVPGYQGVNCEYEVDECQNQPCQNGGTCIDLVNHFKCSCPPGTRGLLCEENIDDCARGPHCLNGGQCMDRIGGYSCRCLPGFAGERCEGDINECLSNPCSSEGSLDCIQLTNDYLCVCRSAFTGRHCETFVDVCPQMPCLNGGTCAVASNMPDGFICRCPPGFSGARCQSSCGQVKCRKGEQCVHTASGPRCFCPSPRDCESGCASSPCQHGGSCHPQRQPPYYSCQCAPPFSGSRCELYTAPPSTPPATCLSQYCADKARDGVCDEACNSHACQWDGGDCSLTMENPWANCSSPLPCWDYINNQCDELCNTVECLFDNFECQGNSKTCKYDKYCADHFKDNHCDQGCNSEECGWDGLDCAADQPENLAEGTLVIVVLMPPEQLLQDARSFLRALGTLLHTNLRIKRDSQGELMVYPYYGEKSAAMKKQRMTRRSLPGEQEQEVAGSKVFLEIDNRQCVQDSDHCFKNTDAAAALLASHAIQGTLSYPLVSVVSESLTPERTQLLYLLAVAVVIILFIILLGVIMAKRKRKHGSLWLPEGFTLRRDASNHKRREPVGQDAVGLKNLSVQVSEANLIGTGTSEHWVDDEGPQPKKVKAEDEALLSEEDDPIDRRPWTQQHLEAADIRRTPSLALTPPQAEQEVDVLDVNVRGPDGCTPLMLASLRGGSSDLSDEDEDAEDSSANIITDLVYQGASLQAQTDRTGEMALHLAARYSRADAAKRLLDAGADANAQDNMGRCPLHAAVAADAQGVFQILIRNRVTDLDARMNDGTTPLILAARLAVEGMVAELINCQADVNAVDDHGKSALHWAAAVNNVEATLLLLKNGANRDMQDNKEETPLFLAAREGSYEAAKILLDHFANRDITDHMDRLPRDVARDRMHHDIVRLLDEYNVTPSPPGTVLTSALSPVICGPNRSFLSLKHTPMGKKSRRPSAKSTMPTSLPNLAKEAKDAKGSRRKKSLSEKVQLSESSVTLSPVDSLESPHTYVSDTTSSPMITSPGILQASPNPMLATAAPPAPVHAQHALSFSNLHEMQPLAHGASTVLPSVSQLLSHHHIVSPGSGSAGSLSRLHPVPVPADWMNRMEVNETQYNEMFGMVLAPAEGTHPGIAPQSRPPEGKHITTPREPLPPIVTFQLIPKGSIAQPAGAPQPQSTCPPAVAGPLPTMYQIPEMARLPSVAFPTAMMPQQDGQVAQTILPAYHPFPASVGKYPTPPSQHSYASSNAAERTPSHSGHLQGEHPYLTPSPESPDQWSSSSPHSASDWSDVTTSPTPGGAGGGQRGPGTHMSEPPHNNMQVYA

`C[C@H]1COC(=O)[C@@H]2CCCN2C(=O)[C@@H](C)COC(=O)[C@H](Cc2ccccc2)NC1=O`: the composite z-score in test [1] is -0.596; in [2] it was 0.142; in [3], -0.183; in test [4], 0.525; in test [5] it was 0.731; in test [6] it was -0.147. The composite z-score in test [7] was 0.184; in test [9], 0.761; in test [10], -0.0645; in [11] it was 0.907; in test [15] it was 1.24; in [17], -0.141. The composite z-score in [18] was found to be 0.396; in test [19], 0.889; in test [20], 0.081. Also, the z-score is -0.0297 (inactive) in test [8]; -0.801 (inactive) in test [12]; 0.103 (inactive) in test [13]; -1.2 (inactive) in [14]; 0.0412 (inactive) in test [16].

As for `CCOC(=O)[C@H](Cc1ccccc1)NC(=O)CCC1CC(OC(=O)NCCc2ccc(F)cc2)CC2(CCCC(COC(=O)NCCc3ccccc3OC)O2)O1` (stereo not given in full), the composite z-score in [1] is -0.582; in [2] it was 0.238; in [3], -0.0592; in test [4], 0.82; in test [5] it was 0.879; in [6], 0.729. Also, the composite z-score was 1.22 in [7]; 0.759 in [9]; -0.134 in test [10]; 1.4 in test [11]; 2.18 in [15]; -0.157 in [17]. The figures for the composite z-score in test [18], in [19] and in test [20] were 0.955, 1.13 and 0.0846, respectively. The z-score is 0.865 (inactive) in test [8]; -0.053 (inactive) in [12]; 0.932 (inactive) in test [13]; 0.785 (inactive) in test [14]; -0.715 (inactive) in test [16].

Take `CCOC(=O)[C@H](CC(C)C)NC(=O)CCC1CC(OC(=O)NCc2cccc3ccccc23)CC2(CCCC(COC(=O)NCc3cccc(C(F)(F)F)c3)O2)O1` (stereo not given in full): the composite z-score in test [1] was -0.5; in [2], 0.0221; in test [3] it was -0.125; in test [4] it was 0.469; in [5], 0.611; in test [6], -0.0419. Further, the composite z-score in [7] is 0.0188; in test [9], -0.262; in test [10] it was 0.0749; in test [11], 0.221; in test [15] it was 0.135; in [17], -0.251. Further, the composite z-score is 0.582 in test [18], 0.359 in test [19] and -0.137 in test [20]. The z-score in test [8] was -1.03 (inactive); in test [12], 0.533 (inactive); in test [13] it was 0.171 (inactive); in test [14], 0.289 (inactive); in test [16], 0.294 (inactive).

As for `CCOC(=O)[C@H](Cc1ccccc1)NC(=O)CCC1CC(OC(=O)NCCc2ccc(F)cc2)CC2(CCCC(COC(=O)NCCCN3CCCC3=O)O2)O1` (stereo not given in full), the composite z-score is -0.478 in test [1]; 0.291 in [2]; -0.0628 in [3]; 0.328 in test [4]; 1.16 in [5]; 0.533 in test [6]. Further, the composite z-score in test [7] is 0.394; in test [9] it was 0.326; in [10] it was -0.0994; in test [11] it was 1.37; in test [15], 2; in test [17], -0.0986. The composite z-score in test [18] turned out to be 0.373; in test [19], 1.14; in test [20] it was 0.006. Also, the z-score in [8] was -1.9 (inactive); in test [12] it was -1.68 (inactive); in test [13], -0.574 (inactive); in test [14], 0.674 (inactive); in [16], -0.806 (inactive).

For `CC(C)CON=C1C[C@@H](O)[C@@H](O)[C@@H]2[C@@H]3C(=O)N(C[C@@H]4CCCO4)C(=O)[C@@H]3CC[C@@H]12`, the composite z-score is -0.308 in test [1]; -0.0385 in test [2]; -0.132 in [3]; 0.0654 in test [4]; -0.489 in test [5]; -0.672 in test [6]. For the same compound, the composite z-score is -0.321 in test [7]; -0.271 in test [9]; -0.0994 in test [10]; 0.242 in test [11]; 1.38 in test [15]; -0.209 in test [17]. Further, the composite z-score is 0.262 in [18], -0.435 in test [19] and -0.22 in test [20]. Also, the z-score in test [8] is -0.108 (inactive); in test [12] it was -1.49 (inactive); in test [13], 0.283 (inactive); in [14] it was -0.625 (inactive); in [16], 1.27 (inactive).
